Experimental data from PubChem BioAssay (Tox21).
Inconclusive results are not listed. Entries that show only a call come without a potency. Values without a mark were called inactive. The source made the active and inactive calls. Unless noted, the call rests on the fitted dose curve; in most records, active means well fitted curve in the direction sought with a large enough effect in the repeat runs; inconclusive means weak or mixed curves; inactive means no such curve, though single readings can be large; an effect the other way counts as inactive or inconclusive.

What was measured:
[1] = qHTS assay to identify small molecule that activate the aryl hydrocarbon receptor (AhR) signaling pathway - cell viability counter screen (AID 743086); further: nearly all actives have a fitted effect of over 45% in size; further: potency means the concentration at half of the fitted maximal effect
Outline: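 HepG2-AhR-luc (HG2L7.5c1) cells, 4000/well, treated 24 h at 37 C with compound; viability measured as CellTiter-Fluor fluorescence after 30 min in the same wells as the luciferase read.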

[2] = biological target: Peroxisome proliferator-activated receptor gamma (Homo sapiens) (UniProt P37231); assay: qHTS assay to identify small molecule agonists of the peroxisome proliferator-activated receptor gamma (PPARg) signaling pathway (AID 743094; active means well fitted activation curve with a large enough effect in the signal ratio in the repeat runs, not every such curve was filed as active; the % refers to the signal ratio)
Chain of Peroxisome proliferator-activated receptor gamma (Homo sapiens) (P37231 whole entry, looked up): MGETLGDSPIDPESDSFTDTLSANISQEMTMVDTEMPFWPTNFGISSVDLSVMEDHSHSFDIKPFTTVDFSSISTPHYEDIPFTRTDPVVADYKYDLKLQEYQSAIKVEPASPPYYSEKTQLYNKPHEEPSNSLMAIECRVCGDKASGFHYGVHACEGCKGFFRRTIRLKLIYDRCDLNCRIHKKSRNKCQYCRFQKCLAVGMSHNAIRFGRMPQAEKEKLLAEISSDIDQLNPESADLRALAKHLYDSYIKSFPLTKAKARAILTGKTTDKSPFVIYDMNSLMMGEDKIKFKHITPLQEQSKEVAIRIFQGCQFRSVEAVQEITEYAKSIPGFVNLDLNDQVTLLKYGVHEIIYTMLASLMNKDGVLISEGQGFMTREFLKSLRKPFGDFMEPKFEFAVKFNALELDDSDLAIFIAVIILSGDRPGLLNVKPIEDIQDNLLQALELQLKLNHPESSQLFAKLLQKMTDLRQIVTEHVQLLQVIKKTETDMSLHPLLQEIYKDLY
Outline: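 HEK293H PPARg-bla cells, 5 h settle at 37C/5% CO2; compound (DMSO) 17 h, 37C; B/G FRET substrate 1 h RT; fluorescence intensity read-out. qHTS format.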

[3] = biological target: Peroxisome proliferator-activated receptor gamma (Homo sapiens) (UniProt P37231); assay: qHTS assay to identify small molecule antagonists of the peroxisome proliferator-activated receptor gamma (PPARg) signaling pathway (AID 743191; calls by dose curve; further: series mostly up to about 63 µM; nearly all actives have a fitted effect of over 30% in size)
Outline: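 GeneBLAzer PPARg UAS-bla HEK293H cells, 5 h post-plating, exposed to compounds 17 h at 37C. LiveBLAzer B/G FRET substrate added for 1 h at room temperature; beta-lactamase reporter read by fluorescence intensity.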

[4] = qHTS assay to identify small molecule antagonists of the peroxisome proliferator-activated receptor gamma (PPARg) signaling pathway - cell viability counter screen (AID 743194); further: nearly all actives have a fitted effect of over 55% in size
Outline: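 Cytotoxicity counter screen in PPARg-bla HEK293H cells, same wells as reporter assay. Compounds plus 50 nM rosiglitazone (final) for 17 h at 37 C, then viability read by CellTiter-Glo luminescence.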

[5] = qHTS assay for small molecule agonists of the antioxidant response element (ARE) signaling pathway (AID 743202; active means well fitted activation curve with a large enough effect in the signal ratio in the repeat runs, not every such curve was filed as active; the % refers to the signal ratio; further: potency means the concentration at half of the fitted maximal effect)
Outline: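 HepG2 ARE-bla cells; 16 h treatment at 37 C; FRET-based beta-lactamase fluorescence read after 2 h substrate incubation at room temperature.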

[6] = qHTS assay for small molecule agonists of the antioxidant response element (ARE) signaling pathway - cell viability counter screen (AID 743203; calls by dose curve; further: nearly all actives have a fitted effect of over 55% in size)
Outline: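 Luminescence read-out (CellTiter-Glo, 30 min at room temperature) measured cell viability in the same wells as the ARE beta-lactamase reporter. HepG2 ARE-bla cells were treated with compounds for 16 hrs at 37C/5% CO2.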

[7] = qHTS assay for small molecule activators of the heat shock response signaling pathway - cell viability counter screen (AID 743209); further: nearly all actives have a fitted effect of over 50% in size
Outline: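 HSE-bla HeLa; 1500 cells/well; overnight 37 C, 5% CO2; compound 5 h 37 C; LiveBLAzer B/G substrate 2.5 h RT; CellTiter-Glo 30 min RT; luminescence.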

[8] = qHTS assay for small molecule activators of the heat shock response signaling pathway (AID 743210; active means well fitted activation curve with a large enough effect in the signal ratio in the repeat runs, with a control signal flat, not every such curve was filed as active; the % refers to the signal ratio;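 further: HeLa cells with beta-lactamase reporter driven by heat shock elements; series mostly up to about 63 µM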)
Outline: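 Following overnight attachment, HSE-bla HeLa cells received test compounds for 5 h at 37 C; beta-lactamase activity was then detected via FRET substrate fluorescence.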

[9] = qHTS assay to identify small molecule agonists of the peroxisome proliferator-activated receptor delta (PPARd) signaling pathway - cell viability counter screen (AID 743211); further: nearly all actives have a fitted effect of over 55% in size; further: potency means the concentration at half of the fitted maximal effect
Outline: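 Viability of GeneBLAzer PPARd UAS-bla HEK293H cells was assessed after 17 h compound incubation at 37C, using CellTiter-Glo reagent added after the reporter read and luminescence recorded 30 min later.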

[10] = biological target: Peroxisome proliferator-activated receptor delta (Homo sapiens) (UniProt Q03181); assay: qHTS assay to identify small molecule agonists of the peroxisome proliferator-activated receptor delta (PPARd) signaling pathway (AID 743212; calls by dose curve)
Chain of Peroxisome proliferator-activated receptor delta (Homo sapiens) (Q03181 whole entry, looked up): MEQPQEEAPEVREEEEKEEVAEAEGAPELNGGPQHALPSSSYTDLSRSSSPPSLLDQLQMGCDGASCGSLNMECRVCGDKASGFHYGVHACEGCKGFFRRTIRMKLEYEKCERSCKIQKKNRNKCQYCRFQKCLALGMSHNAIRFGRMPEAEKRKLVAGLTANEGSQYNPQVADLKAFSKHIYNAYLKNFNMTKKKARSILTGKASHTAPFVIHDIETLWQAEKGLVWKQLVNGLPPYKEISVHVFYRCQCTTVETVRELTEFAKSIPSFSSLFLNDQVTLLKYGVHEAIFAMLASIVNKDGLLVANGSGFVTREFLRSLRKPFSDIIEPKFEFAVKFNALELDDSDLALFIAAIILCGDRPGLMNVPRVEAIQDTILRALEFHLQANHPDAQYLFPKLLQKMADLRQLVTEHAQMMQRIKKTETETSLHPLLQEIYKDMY
Outline: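 Tox21 library screened in GeneBLAzer PPARd UAS-bla HEK293H cells. After compound treatment at 37 C, a FRET-based beta-lactamase substrate was applied for 2 h and fluorescence recorded.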

[11] = qHTS assay to identify small molecule antagonists of the peroxisome proliferator-activated receptor delta (PPARd) signaling pathway - cell viability counter screen (AID 743213); further: nearly all actives have a fitted effect of over 50% in size; further: potency means the concentration at half of the fitted maximal effect
Outline: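 Agonist-stimulated (L165041, 300 nM final) HEK293H PPARd UAS-bla cells are exposed to compounds for 17 h at 37 C, and ATP-based luminescence (CellTiter-Glo) from the same wells reports cytotoxicity.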

[12] = qHTS assay to identify small molecule agonists of the farnesoid-X-receptor (FXR) signaling pathway - cell viability counter screen (AID 743218); further: nearly all actives have a fitted effect of over 45% in size; further: potency means the concentration at half of the fitted maximal effect
Outline: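 Luminescence from CellTiter-Glo, read after 30 min at RT, reports viability of GeneBLAzer FXR-UAS-bla HEK 293T cells treated 16 h with compounds in the wells used for the beta-lactamase reporter.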

[13] = biological target: Bile acid receptor (Homo sapiens) (UniProt Q96RI1); assay: qHTS assay to identify small molecule agonists of the farnesoid-X-receptor (FXR) signaling pathway (AID 743220; active means well fitted activation curve with a large enough effect in the signal ratio in the repeat runs, not every such curve was filed as active; the % refers to the signal ratio)
Chain of Bile acid receptor (Homo sapiens) (Q96RI1 whole entry, looked up): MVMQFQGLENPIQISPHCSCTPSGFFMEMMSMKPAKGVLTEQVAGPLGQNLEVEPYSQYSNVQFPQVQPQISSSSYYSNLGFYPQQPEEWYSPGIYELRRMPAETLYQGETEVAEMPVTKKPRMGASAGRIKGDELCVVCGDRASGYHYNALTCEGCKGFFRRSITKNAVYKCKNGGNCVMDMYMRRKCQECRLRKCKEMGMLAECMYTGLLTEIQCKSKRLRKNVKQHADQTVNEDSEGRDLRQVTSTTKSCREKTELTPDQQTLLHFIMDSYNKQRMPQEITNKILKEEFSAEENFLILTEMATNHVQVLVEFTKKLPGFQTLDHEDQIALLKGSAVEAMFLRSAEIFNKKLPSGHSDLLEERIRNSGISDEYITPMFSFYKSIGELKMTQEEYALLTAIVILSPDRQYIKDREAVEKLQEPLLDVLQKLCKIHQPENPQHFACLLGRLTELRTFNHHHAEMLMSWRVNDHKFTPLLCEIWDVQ
Outline: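 FXR-UAS-bla HEK 293T cells carrying a UAS-driven beta-lactamase reporter were plated for 5 h at 37C/5% CO2, then exposed to DMSO-dissolved Tox21 10K compounds for 16 h at 37C. A LiveBLAzer B/G FRET substrate was loaded for 2 h at room temperature before fluorescence reading.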

[14] = qHTS assay to identify small molecule antagonists of the farnesoid-X-receptor (FXR) signaling pathway - cell viability counter screen (AID 743221; active means well fitted cell-killing curve with a large enough effect in the repeat runs, not every such curve was filed as active; further: nearly all actives have a fitted effect of over 50% in size; further: potency means the concentration at half of the fitted maximal effect)
Outline: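 Quantitative HTS of the Tox21 10K library run in parallel with the beta-lactamase reporter read. HEK 293T cells carrying a UAS-driven bla reporter got compound and 50 uM CDCA (final) for 16 h; ATP-based luminescence followed.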

[15] = biological target: Vitamin D3 receptor (Homo sapiens) (UniProt P11473); assay: qHTS assay to identify small molecule agonists of the vitamin D receptor (VDR) signaling pathway (AID 743222; calls by dose curve)
Chain of Vitamin D3 receptor (Homo sapiens) (P11473 whole entry, looked up): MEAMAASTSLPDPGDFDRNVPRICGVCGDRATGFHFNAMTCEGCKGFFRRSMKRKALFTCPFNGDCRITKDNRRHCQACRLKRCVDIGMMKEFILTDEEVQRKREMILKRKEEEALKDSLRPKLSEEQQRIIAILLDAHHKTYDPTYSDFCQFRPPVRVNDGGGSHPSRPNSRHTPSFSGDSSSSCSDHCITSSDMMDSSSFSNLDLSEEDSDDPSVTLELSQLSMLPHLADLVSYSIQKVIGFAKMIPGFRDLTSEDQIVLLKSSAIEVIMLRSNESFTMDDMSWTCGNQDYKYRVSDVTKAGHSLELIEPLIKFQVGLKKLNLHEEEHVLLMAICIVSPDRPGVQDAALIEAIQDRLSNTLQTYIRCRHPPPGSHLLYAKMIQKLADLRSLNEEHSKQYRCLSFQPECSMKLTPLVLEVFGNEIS
Outline: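 Beta-lactamase reporter readout (LiveBLAzer B/G FRET, 2 h RT) in VDR-bla cells after 16 h compound treatment at 37C, 5% CO2; cells pre-incubated 4 h before pin transfer of DMSO solutions.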

[16] = biological target: Vitamin D3 receptor (Homo sapiens) (UniProt P11473); assay: qHTS assay to identify small molecule antagonists of the vitamin D receptor (VDR) signaling pathway (AID 743223; active means well fitted inhibition curve with a large enough effect in the signal ratio in the repeat runs, not every such curve was filed as active; the % refers to the signal ratio)
Outline: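 Fluorescence from LiveBLAzer B/G FRET substrate, read after 2 h at room temperature, reflects beta-lactamase reporter activity in VDR-bla cells treated 16 h at 37C with compounds and agonist 1alpha,25-dihydroxyvitamin D3 (3 nM final).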

[17] = qHTS assay to identify small molecule agonists of the vitamin D receptor (VDR) signaling pathway - cell viability counter screen (AID 743224); further: nearly all actives have a fitted effect of over 50% in size; further: potency means the concentration at half of the fitted maximal effect
Outline: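 Cytotoxicity counter screen: VDR-bla cells, 16 h compound exposure at 37C, 5% CO2; CellTiter-Glo luminescence, 30 min RT, same wells as bla read.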

[18] = biological target: Aryl hydrocarbon receptor (Homo sapiens) (UniProt P35869); assay: qHTS assay to identify small molecule that activate the aryl hydrocarbon receptor (AhR) signaling pathway (AID 743085); further: nearly all actives have a fitted effect of over 15% in size; further: potency means the concentration at half of the fitted maximal effect;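 on activation: HG2L7.5c1 human HepG2 liver cells with stably integrated DRE-driven firefly reporter; series mostly up to about 70 µM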
Chain of Aryl hydrocarbon receptor (Homo sapiens) (P35869 whole entry, looked up): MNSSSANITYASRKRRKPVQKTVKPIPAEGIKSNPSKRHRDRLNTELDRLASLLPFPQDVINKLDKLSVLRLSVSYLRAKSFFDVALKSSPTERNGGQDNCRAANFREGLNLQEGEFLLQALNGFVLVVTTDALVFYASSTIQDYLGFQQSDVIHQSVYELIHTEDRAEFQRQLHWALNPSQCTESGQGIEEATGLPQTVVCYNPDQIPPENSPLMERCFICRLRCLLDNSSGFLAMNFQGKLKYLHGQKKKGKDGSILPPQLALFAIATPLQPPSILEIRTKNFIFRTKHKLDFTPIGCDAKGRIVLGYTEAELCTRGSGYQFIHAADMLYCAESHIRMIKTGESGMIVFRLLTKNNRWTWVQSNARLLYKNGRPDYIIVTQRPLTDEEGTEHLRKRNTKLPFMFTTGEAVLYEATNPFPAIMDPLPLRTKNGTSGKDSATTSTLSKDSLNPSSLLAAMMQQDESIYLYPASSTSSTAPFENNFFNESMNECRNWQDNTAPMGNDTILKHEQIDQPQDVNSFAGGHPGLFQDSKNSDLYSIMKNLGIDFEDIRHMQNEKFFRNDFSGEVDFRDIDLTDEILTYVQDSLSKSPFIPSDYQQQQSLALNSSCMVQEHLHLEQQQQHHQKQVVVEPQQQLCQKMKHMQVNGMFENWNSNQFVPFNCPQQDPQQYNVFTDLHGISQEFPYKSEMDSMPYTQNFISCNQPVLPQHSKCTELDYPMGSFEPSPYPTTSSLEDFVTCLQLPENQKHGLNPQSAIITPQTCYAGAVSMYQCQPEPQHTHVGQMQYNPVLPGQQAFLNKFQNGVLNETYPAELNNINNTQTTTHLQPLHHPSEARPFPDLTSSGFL
Outline: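 Steps: seed HepG2-AhR-luc cells; allow 5 h at 37C; pin-transfer test compound or vehicle; incubate 24 h at 37C; add viability dye (30 min, 37C) and read fluorescence; add luciferase substrate (30 min, RT) and read luminescence.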

[19] = biological target: Bile acid receptor (Homo sapiens) (UniProt Q96RI1); assay: qHTS assay to identify small molecule antagonists of the farnesoid-X-receptor (FXR) signaling pathway (AID 743217; active means well fitted inhibition curve with a large enough effect in the signal ratio in the repeat runs, not every such curve was filed as active; the % refers to the signal ratio; further: potency means the concentration at half of the fitted maximal effect)
Outline: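 Read-out: beta-lactamase FRET fluorescence (LiveBLAzer B/G substrate, 2 h, room temperature) in GeneBLAzer FXR-UAS-bla HEK 293T cells. Compounds were co-dosed with 50 uM chenodeoxycholic acid (final) and incubated 16 h at 37 °C.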

Row | SMILES | Potency [1] | Potency [2] | Potency [3] | Potency [4] | Potency [5] | Potency [6] | Potency [7] | Potency [8] | Potency [9] | Potency [10] | Potency [11] | Potency [12] | Potency [13] | Potency [14] | outcome [15] | outcome [16] | Potency [17] | Potency [18] | Potency [19]
1 | CC(=O)[C@H]1CC[C@H]2[C@@H]3C[C@H](C)C4=CC(=O)CC[C@]4(C)[C@H]3[C@@H](O)C[C@]12C | inactive | inactive | inactive | inactive | inactive | inactive | inactive | inactive | inactive | inactive | inactive | inactive | inactive | inactive | inactive | inactive | inactive |  | 
2 | CCCCC1C(=O)N(c2ccccc2)N(c2ccc(O)cc2)C1=O (centres undefined) | inactive |  |  | inactive | 29.8 µM (active) |  |  |  |  |  | inactive | inactive |  |  |  |  | inactive | inactive | 
3 | NC(=O)Cn1c(=O)cc(CCN2CCN(c3nccc4sccc34)CC2)c2ccc(F)cc21 |  |  |  | inactive | inactive | inactive |  | inactive | inactive |  | inactive | inactive | inactive | inactive |  |  | inactive | inactive | 
4 | COC(=O)Nc1nc2ccc(C(=O)c3cccs3)cc2[nH]1 | inactive |  |  | inactive | 0.75 µM (active) |  | inactive |  |  |  |  |  | inactive |  | inactive |  | inactive | 3.76 µM (active) | 
5 | CCCOc1ccc(S(=O)(=O)N2CCN(CC)CC2)cc1-c1nc2c(CC)n(Cc3ccccn3)nc2c(=O)[nH]1 |  |  |  | inactive |  |  | inactive | inactive | inactive |  | inactive | inactive |  | inactive | inactive |  | inactive | inactive | inactive
6 | COc1ccc(CCC(=O)c2c(O)cc(O[C@@H]3O[C@H](CO)[C@@H](O)[C@H](O)[C@H]3O[C@@H]3O[C@@H](C)[C@H](O)[C@@H](O)[C@H]3O)cc2O)cc1O | inactive | inactive | inactive | inactive | inactive | inactive | inactive | inactive | inactive |  | inactive | inactive |  | inactive | inactive | inactive | inactive |  | 
7 | Fc1ccccc1[C@@H](F)COC1CCC(Nc2ncnc3[nH]ncc23)CC1 (some centres undefined) | 30.6 µM (active) |  |  |  |  | inactive | inactive | inactive |  | inactive | inactive | inactive | inactive | inactive | inactive |  |  | inactive | 43.6 µM (active)
8 | CC(C)(C)CC(C)(C)c1ccc(OCCO)cc1 |  | inactive | inactive | inactive |  | inactive | inactive |  |  |  |  |  | inactive |  |  | inactive |  | inactive | 
9 | CCc1cccc(N(C)C(N)=Nc2cccc3ccccc23)c1 |  |  |  | inactive |  |  | inactive | inactive | inactive |  | inactive | inactive |  | inactive | inactive | inactive |  | inactive | 
10 | O=C(CCCN1CCN(c2ccc(F)cc2)CC1)NC1c2ccccc2CSc2ccccc21 (centres undefined) |  |  |  |  |  |  |  | inactive | 9.44 µM (active) | inactive | 8.41 µM (active) | 10.6 µM (active) | inactive | 26.6 µM (active) |  |  | 13.3 µM (active) | inactive | 
11 | CCCCCCCCCCCC(=O)[O][Sn]([CH2]CCC)([CH2]CCC)[O]C(=O)CCCCCCCCCCC | inactive |  |  |  | 2.11 µM (active) |  |  |  | inactive | inactive |  |  |  |  |  |  | 23.7 µM (active) | inactive | 
